# Values without a mark were called inactive. How the calls were made is not given here.
# System: BZP Rat Brain Site
# Test: radioligand displacement at receptors and transporters – biochemical, PDSP panel, Set 2, late-stage follow-up (AID 504381)
# Conditions: PDSP radioligand binding panel, at 10 µM, hits give high values
smiles,measurement,value
CC(=O)c1ccc2c(c1)Nc1ccccc1S2,inhibition,11.4%

# From PubChem BioAssay AID504381 (The Scripps Research Institute Molecular Screening Center, 2011)
